{
  "source": "the supplement of paper PMC8728848",
  "binders": {"B1": {"name": "FBG1 (Homo sapiens), Q9UK22 (protein)", "chain": "MDGDGDPESVGQPEEASPEEQPEEASAEEERPEDQQEEEAAAAAAYLDELPEPLLLRVLAALPAAELVQACRLVCLRWKELVDGAPLWLLKCQQEGLVPEGGVEEERDHWQQFYFLSKRRRNLLRNPCGEEDLEGWCDVEHGGDGWRVEELPGDSGVEFTHDESVKKYFASSFEWCRKAQVIDLQAEGYWEELLDTTQPAIVVKDWYSGRSDAGCLYELTVKLLSEHENVLAEFSSGQVAVPQDSDGGGWMEISHTFTDYGPGVRFVRFEHGGQDSVYWKGWFGARVTNSSVWVEP"}},
  "test_in_all_cases": "glycan array binding signal (z-score within array); higher = stronger binding",
  "details_in_all_cases": "glycan notation: IUPAC condensed, linker removed",
  "key": {"[1]": {"biological_target": "Fuc(a1-2)Gal(b1-3)GalNAc(b1-3)Gal(a1-4)Gal(b1-4)Glc", "in_short": "(§1)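 From the Consortium for Functional Glycomics database, 3228 arrays were curated, keeping only those whose protein sequence was available. Binding is given as a within-array Z-score averaged across arrays sharing a protein sequence and across linkers. Negative Z-scores can be read as non-binding.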"}, "[2]": {"biological_target": "Gal(a1-3)Gal", "in_short": "as §1"}, "[3]": {"biological_target": "Gal(b1-4)GlcNAc(b1-3)GalNAc", "in_short": "as §1"}, "[4]": {"biological_target": "Man(a1-2)Man(a1-3)[Man(a1-2)Man(a1-6)]Man(a1-6)[Man(a1-3)[Man(a1-6)]Man(a1-6)]Man(b1-4)GlcNAc(b1-4)GlcNAc", "in_short": "as §1"}, "[5]": {"biological_target": "Man(a1-2)Man(a1-6)[Man(a1-3)]Man(a1-6)[Man(a1-2)Man(a1-2)Man(a1-3)]Man(b1-4)GlcNAc(b1-4)GlcNAc", "in_short": "as §1"}, "[6]": {"biological_target": "Neu5Ac(a2-3)[GalNAc(b1-4)]Gal(b1-4)GlcNAc", "in_short": "as §1"}, "[7]": {"biological_target": "Neu5Gc(a2-3)Gal(b1-3)GlcNAc", "in_short": "as §1"}},
  "note": "Only a selection was taken, and the strongest signals are over-represented in it overall.",
  "data": [
    {"binder": "B1", "values": [
      {"measurement": "glycan array binding signal (z-score)", "setting": "[1]", "result": 0.049},
      {"measurement": "glycan array binding signal (z-score)", "setting": "[2]", "result": -0.252},
      {"measurement": "glycan array binding signal (z-score)", "setting": "[3]", "result": 5.13},
      {"measurement": "glycan array binding signal (z-score)", "setting": "[4]", "result": 4.33},
      {"measurement": "glycan array binding signal (z-score)", "setting": "[5]", "result": 4.93},
      {"measurement": "glycan array binding signal (z-score)", "setting": "[6]", "result": -0.217},
      {"measurement": "glycan array binding signal (z-score)", "setting": "[7]", "result": -0.177}
    ]}
  ]
}
